# In the library only some 5.7% were active in any assay of this set; here they are far more common.
# D3 ag: qHTS of D3 Dopamine Receptor Agonist: qHTS | D(3) dopamine receptor (Homo sapiens), P35462 | D3R DiscoveRx beta-arrestin cells, luminescence, 90 min | max activation, % | 0.58% of 410,000 active | AID 652048, 2013; in the data active means max activation above about 30%; further: 0% is about no effect
#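 Agonist mode: compounds and dopamine controls were applied to plated cells for 90 min at 37 degrees C after an overnight attachment at 1500 cells/well. Luminescent read-out followed 30 - 60 minutes at room temperature with DiscoveRx detection reagent.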
# GLP1R ag: qHTS of GLP-1 Receptor Agonists; Glucagon-like peptide 1 receptor (Homo sapiens), P43220; HEK293 GLP-1R CRE-luciferase, luminescence, 4-6 h; cells express a hypersensitive GLP-1R form; Potency, µM (highest dose often 45.6 µM), inactives show at the highest dose activation, hits mostly activators; 0.007% of 380,000 active; further: potency means the concentration at half of the fitted maximal effect; % of control where 0% means no effect
# ClpP mod: qHTS Assay for Activators of ClpP. Potency, µM (titrated, usually from 57.5 µM), without a hit: at the top dose activity change, negative = active. ATP-dependent Clp protease proteolytic subunit (Bacillus subtilis (strain 168)), P80244. purified B. subtilis ClpP, FRET peptide cleavage, 20 min. 1.9% of 340,000 active; active means well fitted falling curve with a large enough effect; inconclusive means small, poorly fitted or top-dose-only effect; inactive means no such curve, though single readings can be large or run the other way; further: potency means the concentration at half of the fitted maximal effect; the source files actives as falling curves though it sought activators and does not explain the sign; nearly all actives have a fitted effect of over 65% in size
#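 FRET quenching reversal measured ClpP activation: 10 microg/mL B. subtilis ClpP at pH 8 with the FRET-FV decapeptide, read at 430 nm after 320 nm excitation. The 20-min minus 0-min signal was scaled between DMSO/no-enzyme wells and ADEP (5.8 microM final).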
# GLP1R inv ag: qHTS of GLP-1 Receptor Inverse Agonists (Inhibition Mode); HEK293 GLP-1R CRE-luciferase, luminescence, 24 h; GLP-1R form is constitutively active; Potency, µM (top dose mostly 38.3 µM), for inactives: at the top dose activity change, negative = inhibition, usual class: inhibitors; 1.6% of 410,000 active; AID 624417, 2012; further: potency means the concentration at half of the fitted maximal effect; on the % scale 0 is the no-effect control and ±100 the full control effect; nearly all actives have a fitted effect of over 55% in size
#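 Stable HEK293 clone (constitutively active GLP-1R + cAMP-response luciferase); 200 cells/uL plated, 12 h pre-culture, compound 24 hr, 37 deg C/5% CO2; detection reagent 12 min RT; luminescence.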
# GLP1R cytotox: qHTS of GLP-1 Receptor Inverse Agonists: Cytotox Screen | HEK293 cAMP-luciferase reporter cells, luminescence, 24 h | Potency, µM (titrated, usually from 38.3 µM), inactives show top-dose activity change, negative = inhibition, actives largely listed as inhibitors | 0.13% of 410,000 active | AID 624418, 2012;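 further: loss of luciferase light is scored as toxicity; potency means the concentration at half of the fitted maximal effect; on the % scale 0 is the no-effect control and ±100 the full control effect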
#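 Seeding density was 200 cells/uL; after overnight-length (12 h) culture, 23 nL compounds went on for 24 h at 37 °C. Readout used a luciferase detection reagent, luminescence taken after 12 min at room temperature.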
# D3 antag: qHTS of D3 Dopamine Receptor Antagonist: qHTS; max response, negative = inhibition, %; AID 652054, 2013; D(3) dopamine receptor (Homo sapiens), P35462; 2.5% of 360,000 active; D3R cells, DiscoveRx beta-arrestin luminescence, antagonist mode; active compounds read low; in the data active means max response below about -50%; inconclusive means no clear call, values can overlap the other calls; further: on the % scale 0 is the no-effect control and ±100 the full control effect
#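 Cells expressing the human receptor were seeded at 1500 cells/well, incubated overnight at 37 degrees C in 5% CO2, then exposed to library compounds with dopamine controls for 90 minutes at 37 degrees C before luminescent detection.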
# Numbers without * were called inactive; ? = inconclusive; . = no result given; ! = not active in a repeat. Unless noted, the call rests on the fitted dose curve; in most records, active means well fitted curve in the direction sought with a large enough effect; inconclusive means small, poorly fitted or top-dose-only effect, or another doubt; inactive means no such curve, though single readings can be large; an effect the other way counts as inactive or inconclusive.
SMILES,D3 ag,GLP1R ag,ClpP mod,GLP1R inv ag,GLP1R cytotox,D3 antag
CCOC(=O)C1CCCN(Cc2cc(Br)c(OC)cc2OC)C1 (stereo not given),-33.1,0.3%,-0.8%,-10.3%,-1.5%,?
CCCc1nc2ccc(Cl)cn2c1Cc1ccc(C)cc1,-0.6,1.7%,-14.5%,8.3%,2.0%,-6.8
COC(=O)C1C(=O)C2=C(CC1C)NC(C)=C(C(=O)OCc1ccc(OC)cc1)C2c1ccc(C)o1 (stereo not given),4.6,2.8%,-10.7%,-35.3%,10.1%,14.2
CCCCN1C(=O)C(CC(=O)NC2CCCCC2)CC(C(=O)N2CCCCCC2)=C1C (stereo not given),.,.,-3.5%,.,.,.
O=C(C[n+]1ccc(-c2nnc3n2CCC3)cc1)c1ccc(Cl)cc1,-4.4,1.7%,31.6µM*,0.6%,0.1%,8.8
COCCn1nnnc1C(c1cc2cc(C)ccc2[nH]c1=O)N1CCCCCC1 (stereo not given),-11.5,-2.8%,28.2µM*,48.6%,18.2%,-12.4
O=C(NCc1ccccc1Cl)C1CCCN(C(=O)c2cnn(-c3ccccc3)c2-n2cccc2)C1 (stereo not given),6.5,.,-1.1%,?,-12.3%,.
O=C(c1cccs1)N1CCC(c2ccccc2)C1 (stereo not given),-8.1,-2.4%,3.1%,-1.9%,43.6%,-59.5*
CCCCN(CC)CCCNC(=O)CS(=O)(=O)Cc1nc(-c2ccc(C)cc2)oc1C,-11.9,.,-15.0%,?,3.8%,.
NCCCC(N)CC(=O)NCC1NC(=O)C(CO)NC(=O)C(N)CNC(=O)C(C2CCN=C(N)N2)NC(=O)/C(=C/NC(N)=O)NC1=O (stereo not given),.,-0.7%,.,.,.,.
CN(C)c1cc[n+](CC(=O)N2CCCc3ccccc32)cc1,-24.6,-1.6%,.,3.6%,-1.6%,?
Cc1nc2ccn(Cc3cccnc3)c(=O)c2cc1C(=O)NCc1ccccc1,-3.0,.,?,-37.0%,-2.0%,.
CN(CCOc1cccc(C(F)(F)F)c1)Cc1ccccc1,-12.7,4.5%,.,10µM*,?,-87.3*
CCCCOc1ccccc1Cn1c(=O)sc2ccccc21,1.7,.,-1.3%,?,-1.8%,.
Cc1ccccc1C(=O)NC1CC2CCCC(C1)N2Cc1ccc(Cl)cc1 (stereo not given),-18.7,1.1%,0.8%,-20.0%,-1.1%,-96.9*
C=CCc1cc(Cl)ccc1OCCNCCN1CCOCC1,-10.4,-1.8%,.,10µM*,12.8%,?
Cc1ccc(OCc2nnc(SCC(=O)Nc3ccccc3C(C)C)o2)cc1,5.0,.,1.8%,-2.9%,-2.6%,.
Cc1n[nH]c(C)c1S(=O)(=O)N(CC(=O)Nc1ccc(C(F)(F)F)cc1)c1ccc(C(C)C)cc1,-1.9,.,3.0%,10µM*,-11.8%,.
COc1cc(F)ccc1-c1cc(C(=O)NCc2ccc(C(F)(F)F)cc2)[nH]n1,-17.6,2.3%,-0.1%,?,-15.5%,-11.2
CCOc1ccccc1CNC(=O)C1CCN(c2nnc(C)c3c(C)n(-c4ccc(C)cc4)nc23)CC1,-2.7,-1.3%,4.2%,-24.1%,-31.7%,2.3
Cc1cccc(S(=O)(=O)NCCC(=O)OC(C)C(=O)NC(=O)NC2CCCCC2)c1 (stereo not given),-1.3,18.0%,31.6µM*,-12.5%,-6.3%,0.0
O=C(CCN1CCC(c2ccccc2)C1)c1ccccc1 (stereo not given),-27.2,11.4%,0.9%,1.9%,4.4%,?
COc1ccc(-c2cc(C)no2)cc1S(=O)(=O)N1CCN(c2ccccc2F)CC1,1.5,8.1%,-12.2%,10µM*!,8.1%,2.8
CC(C)(C)OC(=O)N1CCC(c2c(C(=O)NCCc3ccccc3)cnn2-c2ccc(F)cc2)CC1,7.1,.,0.7%,?,-14.4%,.
COC(=O)c1c(-c2ccc(OC)cc2)oc2ccc(-c3ccc(OC)nc3)cc12,40.2*,4.7%,4.6%,7.1%,-6.3%,21.9
SMILES,D3 ag,GLP1R ag,ClpP mod,GLP1R inv ag,GLP1R cytotox,D3 antag
N#CC1=C(N)OC2=C(CCc3ccccc32)C1c1ccccc1 (stereo not given),1.4,14.0%,-12.3%,1.26µM*,-27.0%,-14.2
COC(=O)c1ccccc1NC(=O)Nc1cc(C)ccn1,-1.3,6.8%,3.9%,4.5%,-3.1%,3.7
O=C(/C=C/[C@H]1O[C@@H](n2ccc(=O)[nH]c2=O)[C@H](O)[C@@H]1O)NCc1ccc2c(c1)OCO2,-1.2,0.1%,0.1%,7.6%,4.8%,0.0
Cc1ccc(NC(=O)CC2Sc3ccccc3NC2=O)c(Br)c1 (stereo not given),4.3,-2.1%,-2.6%,-6.0%,2.0%,.
CCOC(=O)c1nnn(-c2nonc2N)c1COc1ccccc1,-0.8,5.9%,0.2%,-5.0%,10.6%,-57.8*
Cc1nc(-c2ccc(C)c(S(=O)(=O)N3CCC(C(=O)Nc4ccc(Cl)cc4)CC3)c2)no1,-13.0,.,-1.3%,10µM*,-19.8%,.
COc1ccc(-c2csc(C(O)c3ccc(F)c(F)c3)n2)cc1 (stereo not given),-7.1,7.6%,-4.2%,11.2µM*,-6.7%,-15.4
Cc1nc2ccc(N)cc2c(=O)n1Cc1ccc(Cl)cc1,1.7,22.1%,35.5µM*,41.8%,73.2%,1.7
Clc1ccc(CN2CCC(Cc3ccccc3)CC2)cc1,-11.5,-2.8%,-1.8%,?,-7.1%,-95.7*
O=C(Cc1cccc(C(F)(F)F)c1)NCc1cccc(Cl)c1,1.7,10.2%,-0.9%,10µM*,0.4%,1.4
COc1ccccc1NS(=O)(=O)c1cc(NC(=O)c2ccncc2)ccc1N1CCOCC1,-0.9,21.4%,25.1µM*,74.9%,5.9%,10.5
Cc1ccc(S(=O)(=O)NCCCCCC(=O)Nc2ccccc2C)cc1,-2.9,5.2%,2.2%,0.9%,2.2%,5.8
COC(=O)C1=C(C)NC(C)=C(C(=O)OCCCN2CCC(c3ccccc3)(c3ccccc3)CC2)C1c1cccc([N+](=O)[O-])c1 (stereo not given),19.6,-5.2%,.,.,.,.
Cc1ccc(C)c(N2CCN(C(=O)Cn3ncc4ccsc4c3=O)CC2)c1,0.3,-1.9%,-0.9%,-29.2%,-4.2%,.
